# ± gives the standard deviation.
# Test system: OVCAR-3-derived ovarian cancer stem-like cells (spheroids)
# Assay: cell growth relative to untreated control; higher = more growth (less inhibition)
# Conditions: 2.29 µM; 96 h
# Method in brief: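 Stem-like cells derived from OVCAR-3 spheroids were dissociated with trypsin and seeded at 50,000 cells/mL in stem cell medium in ultra-low attachment 96-well plates, then preincubated for 24 h. Each compound was added at 2.29 uM to 4 replicate wells and left for 96 h at 37°C, 5% CO2. Viability came from TOX8 resazurin fluorescence (ex 560/em 590 nm) read after 4 h. Percent growth was expressed relative to untreated wells, after blank subtraction and removal of outliers by the Grubbs test.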
row,SMILES,cell growth [%]
1,COc1ccc2cccc(C(=N)c3ccc(C)c4c3CCC4)c2c1,95.3 ± 25
2,Nc1nc(=S)c2ncn([C@@H]3C[C@H](O)[C@@H](CO)O3)c2[nH]1,110 ± 13
3,Cc1ccc(C)c(NC(=O)C(=O)C(C(=O)c2ccc3ccccc3c2)C2OC(=O)c3ccccc32)c1 (stereo not given),121 ± 78
4,Cc1nc(-n2nc(-c3ccccc3)cc2-c2ccccc2)sc1C(=O)/C=C/c1ccc(Cl)c(Cl)c1,109 ± 25
5,CC(C)CCCCCCCCCCCCC(=O)NCC(=O)NC1C(C)OC(Nc2ncnc3nc[nH]c23)C(O)C1O (stereo not given),17.4 ± 6.2
6,CC(=O)C(N1CCCCC1)C(O)(C(F)(F)F)C(F)(F)F (stereo not given),107 ± 38
7,Oc1ccc2ccccc2c1N=Nc1cccc2ccccc12,82.9 ± 12
8,C1CN(c2nnc(N3CCC3)nn2)C1,104 ± 18
9,COC(=O)C1CCC(=O)N1C(c1ccc(OC)cc1)c1cc(OC)c(OC)c(OC)c1 (stereo not given),18.5 ± 9.1
10,CC1OC1C(=O)C1(O)C(C)C(O)C23OC2(C(O)c2c(O)cccc2C3=O)C1O (stereo not given),23.6 ± 6.9
11,CCCC[S+]([O-])CC(CO)NC(=O)/C=C\c1c(C)[nH]c(=O)[nH]c1=O (stereo not given),105 ± 28
12,O=S(=O)(O)SC/C=C/CSS(=O)(=O)O,143 ± 16
13,COC(=O)C(=O)C(C(=O)C(=O)Nc1cc(C)ccc1C)c1nc2ccc(C(=O)c3ccccc3)cc2[nH]c1=O (stereo not given),91.5 ± 15
14,COc1cc2c[n+](C)c3c4cc5c(cc4ccc3c2cc1OC)OCO5,48.7 ± 21
15,COc1ccc(/C=C2\CCCc3ccccc3C2=O)cc1,54.4 ± 10
16,N#CC1=C(N)Oc2c(ccc3cccnc23)C1c1ccccc1 (stereo not given),57.8 ± 17
17,CC(C)(C)c1ccc(OC2CCO2)cc1 (stereo not given),89.3 ± 19
18,Cc1nc(-c2cccnc2)sc1C(=O)/C=C/c1ccc(Cl)cc1Cl,114 ± 34
19,COC1/C=C/OC2(C)Oc3c(C)c(O)c4c(c3C2=O)C(=O)C=C(NC(=O)/C(C)=C\C=C\C(C)C(OC=O)C(C)C(O)C(C)C(OC(C)=O)C1C)C4=O (stereo not given),66.6 ± 67
20,COc1ccccc1/C=C1\Sc2scc(-c3cccc([N+](=O)[O-])c3)[n+]2C1=O,128 ± 18

row,SMILES,cell growth [%]
1,Cc1cc2cc3cc(C)c(N)cc3nc2cc1N,40.2 ± 5.5
2,O=C1c2ccccc2-c2c1c1ccccc1c(=O)n2Cc1ccccc1,86.2 ± 51
3,Cc1cccc(C)c1NC(=O)C(=O)C(c1ccccc1Cl)S(=O)(=O)Cc1ccccc1Cl (stereo not given),85.2 ± 16
4,COCC(=O)OC1CCn2c1nc1c2C(=O)C(C)=C(NC(C)=O)C1=O (stereo not given),76.1 ± 12
5,O=C1NC(c2cccc3ccccc23)Nc2ccc(Cl)cc21 (stereo not given),99.5 ± 9.1
6,CCOC(=O)c1ccc(N=Cc2ccc(N(CCC#N)CCC#N)cc2)cc1,101 ± 20
7,O=c1oc2ccccc2cc1-c1ccc([N+](=O)[O-])cc1,38.6 ± 7.1
8,C[C@]12C=CC(=O)C=C1[C@@H](F)C[C@H]1[C@@H]3CC[C@](O)(C(=O)CO)[C@@]3(C)C[C@H](O)[C@@]12F,80 ± 22
9,COC1=CC(=O)c2c(ccc3ncnc(N)c23)C1=O,79.1 ± 20
10,CC/C(=C(\c1ccccc1)c1ccc(OCCN(C)C)cc1)c1ccccc1,115 ± 14
11,O=C1Nc2ccc(Br)cc2/C1=C\C(=O)c1ccccc1,96.9 ± 11
12,O=C1c2ccccc2C(=O)c2nc(-c3ccccc3)c(-c3ccccc3)nc21,137 ± 51
13,Cc1ccc(C2NC(=O)c3ccccc3N2)s1 (stereo not given),60.4 ± 16
14,O=C(CCc1ccccc1)On1nnc2ccccc2c1=O,79 ± 18
15,CC12CC(Br)(Br)C(=O)C3C1CCCC32,159 ± 19
16,CCNC(=O)OCc1c(COC(=O)NCC)c(-c2ccc(Cl)c(Cl)c2)n2c1CCC2,74.1 ± 12
17,O=Nc1ccc(O)c2ncccc12,82 ± 25
18,CN1C(c2ccccc2)CC(=NO)CC1c1ccccc1 (stereo not given),99.7 ± 13
19,O=c1[nH]c(=O)n(C2OC(CO)C(O)C2O)cc1F (stereo not given),19.2 ± 4.6
20,COc1ccc2cc1Oc1ccc(cc1)CC1c3c(cc(OC)c4c3Oc3cc5c(cc3O4)CCNC5C2)CCN1C (stereo not given),71.8 ± 23

# Reference: the supplement of paper PMC3484114
